Reference: PubChem BioAssay (NCI)
Compounds without any hit were thinned out: in the full panel of roughly 83,000, 20% have a hit.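 Values shown are percent growth following 48 h exposure of cells in 96-well plates to a single concentration of compound; below 10 was considered active.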 Active and inactive are the calls of the source.

Experiments:
Assay in all cases: NCI-60 one-dose screen, 48 h (100 = growth as untreated, 0 = no growth, -100 = all killed)
SK-MEL-2 melanoma = conditions: 10 µM unless noted
EKVX NSCLC = system: EKVX NSCLC
UO-31 renal = system: UO-31 renal
ACHN renal = system: ACHN renal
CAKI-1 renal = system: CAKI-1 renal
A498 renal = system: A498 renal
CCRF-CEM leukemia = system: CCRF-CEM leukemia
MOLT-4 leukemia = conditions: 10 µM unless noted
TK-10 renal = system: TK-10 renal
SN12C renal = conditions: 10 µM unless noted

Measured: growth

C/C(=N\Nc1ccc(S(N)(=O)=O)cc1)c1cnn(-c2cc(=O)[nH]c3ccc(Br)cc23)c1C
inactive: SK-MEL-2 melanoma 20% | EKVX NSCLC; 10 µM unless noted 72.1% | UO-31 renal; 10 µM unless noted 54.8% | ACHN renal; 10 µM unless noted 81% | CAKI-1 renal; 10 µM unless noted 76.7% | A498 renal; 10 µM unless noted 115% | MOLT-4 leukemia 18.5%
active: CCRF-CEM leukemia; 10 µM unless noted 8.23%

COC(=O)CSC1=C(C)C(=O)C(OC)=C(OC)C1=O
inactive: SK-MEL-2 melanoma 103% | EKVX NSCLC; 10 µM unless noted 91% | UO-31 renal; 10 µM unless noted 80.7% | ACHN renal; 10 µM unless noted 96.4% | CAKI-1 renal; 10 µM unless noted 77.4% | A498 renal; 10 µM unless noted 90.4% | CCRF-CEM leukemia; 10 µM unless noted 25% | MOLT-4 leukemia 17.5%

CC/C(=C(/c1ccc(O)cc1)c1ccc(OCCN(C)C(=O)COCCOCCNC(=O)Cc2ccc3c(c2)CN([C@@H]2CCC(=O)NC2=O)C3=O)cc1)c1ccccc1
inactive: EKVX NSCLC; 1 µM 99.4% | EKVX NSCLC; 10 µM 105% | UO-31 renal; 1 µM 91.6% | UO-31 renal; 10 µM 89.4% | TK-10 renal; 1 µM 101% | TK-10 renal; 10 µM 89.2% | ACHN renal; 1 µM 102% | ACHN renal; 10 µM 106% | CAKI-1 renal; 1 µM 99.8% | CAKI-1 renal; 10 µM 101% | A498 renal; 1 µM 119% | A498 renal; 10 µM 115% | CCRF-CEM leukemia; 10 µM 16.7%
active: CCRF-CEM leukemia; 1 µM -11%

CC(C)C[C@H](NC(=O)[C@@H]1CCCCCCCCCCC(=O)N[C@@H](CC(=O)N2CCC[C@@H]2C2CCCC2)C(=O)N1)B(O)O
active: SK-MEL-2 melanoma -70.6% | EKVX NSCLC; 10 µM unless noted -39.2% | UO-31 renal; 10 µM unless noted -66.8% | TK-10 renal; 10 µM unless noted 0.691% | ACHN renal; 10 µM unless noted 3.27% | CAKI-1 renal; 10 µM unless noted 7.24% | A498 renal; 10 µM unless noted -87.2% | MOLT-4 leukemia -19.9%
inactive: CCRF-CEM leukemia; 10 µM unless noted 44%

COc1ccc(-c2nc3ccc(-c4nnc(SCC(=O)Nc5ccc(/C(C)=N\O)cc5)o4)cc3[nH]2)cc1
inactive: SK-MEL-2 melanoma 76.2% | EKVX NSCLC; 10 µM unless noted 95.3% | UO-31 renal; 10 µM unless noted 87.5% | TK-10 renal; 10 µM unless noted 111% | ACHN renal; 10 µM unless noted 85.9% | CAKI-1 renal; 10 µM unless noted 96.1% | A498 renal; 10 µM unless noted 166% | CCRF-CEM leukemia; 10 µM unless noted 55.6% | MOLT-4 leukemia 55.9%

CCCCNc1ccc2c3c(cccc13)C(=O)N(NCC(O)COc1ccc3c(C)cc(=O)oc3c1)C2=O (stereo not given)
inactive: SK-MEL-2 melanoma 96.9% | EKVX NSCLC; 10 µM unless noted 77.4% | SN12C renal 94.5% | ACHN renal; 10 µM unless noted 86.2% | CAKI-1 renal; 10 µM unless noted 85.6% | A498 renal; 10 µM unless noted 89.2% | CCRF-CEM leukemia; 10 µM unless noted 84.2% | MOLT-4 leukemia 77.7%

COc1ccc2nc(NC(=O)c3ccc(N(C)C)cc3)sc2c1
inactive: SK-MEL-2 melanoma 88.8% | EKVX NSCLC; 10 µM unless noted 63.4% | UO-31 renal; 10 µM unless noted 46.7% | TK-10 renal; 10 µM unless noted 115% | ACHN renal; 10 µM unless noted 77.5% | CAKI-1 renal; 10 µM unless noted 79.6% | A498 renal; 10 µM unless noted 95.6% | CCRF-CEM leukemia; 10 µM unless noted 47.7% | MOLT-4 leukemia 43.1%

O=C(Nc1nc2ccc([N+](=O)[O-])cc2s1)Nc1ccc(Cl)cc1Cl
inactive: SK-MEL-2 melanoma 65% | EKVX NSCLC; 10 µM unless noted 40.7% | UO-31 renal; 10 µM unless noted 59.8% | TK-10 renal; 10 µM unless noted 40.9% | ACHN renal; 10 µM unless noted 37.3% | CAKI-1 renal; 10 µM unless noted 57.2% | CCRF-CEM leukemia; 10 µM unless noted 42.1% | MOLT-4 leukemia 33.9%

CN(C)c1nc(NCCNS(=O)(=O)c2ccc(C(=O)/C=C/c3ccccc3)cc2)nc(N2CCOCC2)n1
inactive: SK-MEL-2 melanoma 97.6% | EKVX NSCLC; 10 µM unless noted 77.6% | UO-31 renal; 10 µM unless noted 70.9% | TK-10 renal; 10 µM unless noted 108% | ACHN renal; 10 µM unless noted 87% | CAKI-1 renal; 10 µM unless noted 68.5% | A498 renal; 10 µM unless noted 77.2% | CCRF-CEM leukemia; 10 µM unless noted 55.1% | MOLT-4 leukemia 13.9%

COc1ccccc1/C=C/c1cccc(NC(=S)NCCCCN(C)C)c1
active: SK-MEL-2 melanoma -81.4% | EKVX NSCLC; 10 µM unless noted -91.7% | UO-31 renal; 10 µM unless noted -84.9% | TK-10 renal; 10 µM unless noted -82.7% | ACHN renal; 10 µM unless noted -100% | CAKI-1 renal; 10 µM unless noted -87.8% | A498 renal; 10 µM unless noted -65.9% | CCRF-CEM leukemia; 10 µM unless noted -38.8% | MOLT-4 leukemia -32.9%

O=C(OCCOCCO)N(c1cccc(Br)c1)c1nc(SCCN2CCOCC2)nc2c1cnn2CC(Cl)c1ccc(Br)cc1 (stereo not given)
inactive: EKVX NSCLC; 10 µM unless noted 26.6% | SN12C renal 20.3% | TK-10 renal; 10 µM unless noted 40.5% | CAKI-1 renal; 10 µM unless noted 27.8%
active: SK-MEL-2 melanoma -60.3% | ACHN renal; 10 µM unless noted 2.9% | CCRF-CEM leukemia; 10 µM unless noted -18.4% | MOLT-4 leukemia -24.3%

COc1c(B(O)O)cc(F)cc1-c1nc2c(F)cc3[nH]ncc3c2c2c1CCCC2
inactive: SK-MEL-2 melanoma 46.8% | EKVX NSCLC; 10 µM unless noted 13.5% | TK-10 renal; 10 µM unless noted 21.3% | MOLT-4 leukemia 17%
active: ACHN renal; 10 µM unless noted 4.28% | CAKI-1 renal; 10 µM unless noted 0.122% | A498 renal; 10 µM unless noted -30.7% | CCRF-CEM leukemia; 10 µM unless noted -3.23%

O=C(CSc1nnc(-c2ccc(-c3nc4ccccc4[nH]3)cc2)o1)Nc1ccc(Br)cc1
inactive: SK-MEL-2 melanoma 41.4% | EKVX NSCLC; 10 µM unless noted 27.1% | UO-31 renal; 10 µM unless noted 63.2% | TK-10 renal; 10 µM unless noted 56.7% | CAKI-1 renal; 10 µM unless noted 25.2% | CCRF-CEM leukemia; 10 µM unless noted 23%
active: ACHN renal; 10 µM unless noted -60.9% | MOLT-4 leukemia 4.27%
